Data from PubChem BioAssay AID1159580 (chemical genetic matrix, 2015).
In all, about 5,500 compounds went through this assay and about 2,000 (36%) were called active. Inconclusive results (about 18%) are left out. Rule as the data show it: active = normalized growth mostly below about 0.91 (no sharp cut-off); inconclusive = no clear call, values can overlap the other calls; inactive = mostly above about 0.92. This is one part of the list.

Test: chemical genetic growth profiling, strain panel (AID 1159580);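 also: tested at 20 µM; growth read once vehicle control cultures reached saturation at 30 °C; 1 = growth at the plate median or of vehicle wells; lower values mean less growth of the strain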
Settings: S. cerevisiae deletion strains, growth OD

Measured: normalized growth

CCC(C)n1ncn(-c2ccc(N3CCN(c4ccc(OC[C@H]5CO[C@](Cn6cncn6)(c6ccc(Cl)cc6Cl)O5)cc4)CC3)cc2)c1=O (stereo partly drawn)
active: locus YHR030C, strain SLT2, stronger effect = lower value 0.104 | locus YHR079C, strain IRE1, stronger effect = lower value 0.19 | locus YJL095W, strain BCK1, stronger effect = lower value 0.112 | locus YJR066W, strain TOR1, stronger effect = lower value 0.0832 | locus YLR113W, strain HOG1, stronger effect = lower value 0.187 | locus YNL183C, strain NPR1, stronger effect = lower value 0.183 | locus YOR231W, strain MKK1, stronger effect = lower value 0.177 | locus YPL256C, strain CLN2, stronger effect = lower value 0.188
